These results are taken from PubChem BioAssay (NCI).

About 83,000 compounds went through this panel and 20% of them were active in at least one assay; those are over-represented in the sample as a whole.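 Percent growth is the endpoint: 0 to 100 indicates growth inhibition (40 means 60% inhibition), 0 means no net growth, and negative values indicate cell death.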 Unmarked numbers belong to inactive results. Activity calls are given as the source filed them. The calls were made as follows: active = growth percent below 10; inactive = the rest.

Test systems include HCT-15 colon; HT29 colon; SNB-75 CNS; SNB-19 CNS; U251 CNS; PC-3 prostate; SK-MEL-5 melanoma; UACC-62 melanoma; LOX IMVI melanoma; SK-MEL-28 melanoma.
Experiment in all cases: NCI-60 one-dose screen, 48 h (100 = growth as untreated, 0 = no growth, -100 = all killed)
Common to all, as to conditions: 10 µM unless noted

As to `COc1ccc(Cl)cc1NC(N)=S`, the growth in the assay with HCT-15 colon is 103%; with HT29 colon, 98.7%; with SNB-75 CNS, 86.6%; in the assay with SNB-19 CNS, 111%; in the assay with U251 CNS it was 97.7%; with PC-3 prostate it was 93%. In addition, the growth was 104% with SK-MEL-5 melanoma, 102% with UACC-62 melanoma, 96.7% with LOX IMVI melanoma and 108% in the assay with SK-MEL-28 melanoma.
For the compound `COc1ccc(C(=O)c2cc(OC)c(OC)c(OC)c2)cc1/C=C/C(=O)c1ccc(OC)c(OC)c1`, the growth in the assay on HCT-15 colon is 12.8%; in the assay with HT29 colon it was 9.61% (active); in the assay with SNB-75 CNS, 22.9%; in the assay on SNB-19 CNS it was 33.2%; with U251 CNS, 25.5%; in the assay on PC-3 prostate, 33.9%. Further, the growth with SK-MEL-5 melanoma was 21.5%; with UACC-62 melanoma it was 24.8%; with LOX IMVI melanoma, 10.9%; in the assay with SK-MEL-28 melanoma, 21.8%.
As to `CCCCCC/C=C\CCCCCCCCOc1ccc(CCOP(=O)(O)OCC[N+](C)(C)C)cc1`, the growth in the assay on HCT-15 colon was 85%; in the assay with HT29 colon, 30.2%; with SNB-75 CNS, 75.3%; in the assay with SNB-19 CNS, 39.4%; in the assay on U251 CNS, 27.5%; in the assay on PC-3 prostate, 14.8%. Besides, the growth in the assay with SK-MEL-5 melanoma is 84.9%; with UACC-62 melanoma it was 71.1%; with LOX IMVI melanoma it was 81.3%; with SK-MEL-28 melanoma it was 95.5%.
In the case of `CCN(CC)S(=O)(=O)c1ccc2[nH]c(=O)cc(C(=O)Nc3ccc(OC)cc3OC)c2c1`, the growth with HCT-15 colon was 106%; in the assay with HT29 colon it was 126%; in the assay with SNB-75 CNS, 110%; in the assay with SNB-19 CNS, 104%; in the assay on U251 CNS, 108%; in the assay on PC-3 prostate, 105%. The growth was 111% in the assay with SK-MEL-5 melanoma, 103% with UACC-62 melanoma, 106% in the assay with LOX IMVI melanoma and 123% in the assay with SK-MEL-28 melanoma.
As for `CN(C)C1CCC(NC2=CC(=O)C=CC2=O)CC1` (stereo not given), the growth in the assay on HCT-15 colon was 114%; in the assay with HT29 colon, 116%; with SNB-75 CNS, 86.1%; with SNB-19 CNS it was 115%; with U251 CNS it was 111%; with PC-3 prostate it was 104%. Moreover, the growth in the assay with SK-MEL-5 melanoma is 106%; in the assay on UACC-62 melanoma, 110%; in the assay on LOX IMVI melanoma it was 97.9%; with SK-MEL-28 melanoma it was 113%.
As for `O=C(CSc1nc(-c2ccc(Cl)cc2)cn1-c1ccc(Cl)cc1)c1ccc(Br)cc1`, the growth with HCT-15 colon is 85.2%; with HT29 colon it was 66.9%; in the assay on SNB-75 CNS it was 44.4%; in the assay with SNB-19 CNS, 77.8%; in the assay on U251 CNS it was 37.5%; with PC-3 prostate, 50.3%. In addition, the growth was 94.9% with SK-MEL-5 melanoma, 72.1% in the assay with UACC-62 melanoma, 73.4% in the assay with LOX IMVI melanoma and 87.1% in the assay on SK-MEL-28 melanoma.
Take `COc1ccc(C(=O)/C=C/c2ccc(/C=C/c3cc(OC)c(OC)c(OC)c3)cc2)cc1`: the growth was 33.6% with HCT-15 colon; 36.2% in the assay on HT29 colon; 59.8% in the assay with SNB-75 CNS; 74.4% with SNB-19 CNS; 36.3% with U251 CNS; 52.2% with PC-3 prostate. The growth with SK-MEL-5 melanoma was 62%; with UACC-62 melanoma, 53.7%; with LOX IMVI melanoma it was 24.7%; in the assay on SK-MEL-28 melanoma, 84.7%.
As for `CN=S(=O)(NC(=O)c1ccc(Cl)cc1Cl)c1ccc(Br)s1` (stereo not given), the growth in the assay on HCT-15 colon is 99.9%; in the assay with HT29 colon it was 112%; in the assay on SNB-75 CNS it was 73.4%; with SNB-19 CNS, 103%; in the assay with U251 CNS, 89.3%; in the assay with PC-3 prostate, 79.2%. The growth was 95.3% in the assay with SK-MEL-5 melanoma, 99.9% in the assay with UACC-62 melanoma, 105% in the assay on LOX IMVI melanoma and 102% in the assay with SK-MEL-28 melanoma.
For `C=CCOc1cccc(/C=C/C(=O)c2sc(Nc3cccnc3)nc2C)c1`, the growth in the assay with HCT-15 colon is 33.5%; with HT29 colon, 16.8%; with SNB-75 CNS, 2.22% (active); with SNB-19 CNS it was 57.7%; in the assay with U251 CNS, 50.7%; with PC-3 prostate, 44.6%. The growth in the assay on SK-MEL-5 melanoma is 74.9%; with UACC-62 melanoma, 59.9%; with LOX IMVI melanoma, 32.9%; in the assay with SK-MEL-28 melanoma it was 87.1%.
Regarding `Cc1c(C(=O)NCc2ccccc2)[n+](=O)c2cc(F)ccc2n1[O-]`, the growth was 111% with HCT-15 colon; 94.4% with HT29 colon; 76.7% in the assay with SNB-75 CNS; 108% in the assay on SNB-19 CNS; 102% with U251 CNS; 81.9% in the assay with PC-3 prostate. Also, the growth with SK-MEL-5 melanoma is 86.7%; in the assay with UACC-62 melanoma, 104%; in the assay on LOX IMVI melanoma, 97.4%; in the assay on SK-MEL-28 melanoma, 91.3%.
In the case of `COc1c(NC[C@H]2OC(O)[C@H](O)[C@@H](O)[C@@H]2O)c(=O)c1=O` (stereo not given in full), the growth was 107% in the assay with HCT-15 colon; 118% with HT29 colon; 70.9% in the assay with SNB-75 CNS; 109% in the assay on SNB-19 CNS; 95.4% in the assay on U251 CNS; 92.7% in the assay on PC-3 prostate. For the same compound, the growth in the assay with SK-MEL-5 melanoma was 100%; with UACC-62 melanoma it was 96.6%; in the assay on LOX IMVI melanoma, 95.5%; in the assay on SK-MEL-28 melanoma, 107%.
Consider `CCCCCCCCCN1C(=O)/C(=c2\sc3n(c2=O)C2C(NN=3)N(CC)C(=O)N2CC)c2ccccc21` (stereo not given), for which the growth was 73% in the assay on HCT-15 colon; 7.96% (active) with HT29 colon; -14.4% (active) in the assay on SNB-75 CNS; 39.7% in the assay on SNB-19 CNS; 25.1% with U251 CNS; 34.3% with PC-3 prostate. The growth in the assay on SK-MEL-5 melanoma is 72.9%; in the assay on UACC-62 melanoma, 23.7%; in the assay with LOX IMVI melanoma, 19.4%; with SK-MEL-28 melanoma, 41.3%.
Take `O=C(OCCCCOC(=O)n1cnc2ccccc21)n1cnc2ccccc21`: the growth in the assay on HCT-15 colon was 103%; in the assay with HT29 colon, 97%; in the assay on SNB-75 CNS, 96%; with SNB-19 CNS it was 97.7%; with U251 CNS, 99.5%; with PC-3 prostate, 91.8%. Further, the growth in the assay with SK-MEL-5 melanoma was 101%; with UACC-62 melanoma it was 96.3%; with LOX IMVI melanoma, 92.9%; in the assay on SK-MEL-28 melanoma it was 108%.
